Screening results: PubChem, National Center for Advancing Translational Sciences (NCATS)
In the library only some 3.8% were active in any assay of this set; here they are far more common.
TGFb SMAD3 inh – TGF-b pathway inhibition. HepG2 CAGA-GFP TGF-b/SMAD3 reporter, GFP fluorescence, 18 h; TGF-beta stimulated, 500 pg/mL final. Potency, µM (titrated, usually from 46.1 µM), most hits filed as inhibitors. hit rate 1.2% among 410,000; also: nearly all actives have a fitted effect of over 65% in size
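Per well, imaged GFP fluorescence of HEPG2 CAGA-GFP cells gives the signal; cells get compound, then TGF-beta (500 pg/mL final), 18 h at 37 degrees C; %Activity versus -TGF-beta and +DMSO controls.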
ATXN2 expr inh – inhibitors of ATXN2 expression; Potency, µM (highest dose often 57 µM), most hits filed as inhibitors; HEK-293 ATXN2-luciferase reporter, luminescence, 24 h; hit rate 0.72% among 360,000; also: nearly all actives have a fitted effect of over 55% in size
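qHTS (up to 57 uM final) was run with 24 h compound exposure of reporter cells at 37 °C. Each well was multiplexed: SteadyGlo luminescence measured ATXN2-luciferase expression after a fluorogenic Gly-Phe-AFC viability readout (25 uM final).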
HepG2 tox – HepG2 cytotoxicity, counter-screen for TGF-b inhibitors; Potency, µM (titrated, usually from 46.1 µM), actives largely listed as cytotoxic; AID 588856; hit rate 0.76% among 410,000; HepG2 CAGA-GFP viability, ATP luminescence, 18 h
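HepG2 CAGA-GFP cells (1000/well, DMEM with 1% FBS) received compound, then TGF-beta at 500 pg/mL final, and were incubated 18 hours at 37 degrees C. Viability was read by CellTiter-Glo luminescence. Media-only wells were set as complete cell-killing and DMSO as no toxicity.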
A549 tox – A549 cytotoxicity, counter-screen for Nrf2 inhibitors; A549 ARE-Fluc cells, CellTiter-Fluor viability, 18-24 h; hit rate 0.16% among 390,000; Potency, µM (doses to about 46 µM), actives largely listed as inhibitors; AID 504648
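A549 ARE_Fluc cells in 5% FBS OPTI-MEM were exposed to compounds in concentration-response for 18-24 h at 37 deg C. Viability was read by CellTiter-Fluor fluorescence (Ex 405/Em 525) after 30 min, before the luciferase read.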
ATXN viability – reduces viability in counter-screen for ATXN expression inhibitors | AID 651635 | Potency, µM (top dose mostly 56.7 µM), most hits filed as cytotoxic | hit rate 0.49% among 400,000 | S2 cells (HEK-293 line with an ATXN2-luciferase reporter) viability, CellTiter-Fluor protease fluorescence, 24 h; also: nearly all actives have a fitted effect of over 40% in size
Nrf2 inh – inhibitors of Nrf2 signaling; A549 ARE-Fluc reporter, luciferase luminescence, 18-24 h; Potency, µM (top dose mostly 46 µM), most hits filed as inhibitors; hit rate 2.1% among 360,000; AID 504444; also: nearly all actives have a fitted effect of over 60% in size
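Nrf2 activity is the BugLite luminescence, read 15 min after reagent at room temperature, following CellTiter-Fluor cytotoxicity readout (30 min, 37C). Compound titrations were applied for 18-24 h to 5000 A549 ARE_Fluc cells/well in 5% FBS OPTI-MEM.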
A number is an active result; ! = a repeat was not active; [ ] = dose if it differs, or a comment. Calls follow the shape of the dose curve; as a rule, active = well fitted curve in the direction sought with a large enough effect; inconclusive = small, poorly fitted or top-dose-only effect, or another doubt; inactive = no such curve, though single readings can be large; an effect the other way counts as inactive or inconclusive.

CN(C)CCN(Cc1ccsc1)c1ccccn1 was read as ATXN2 expr inh inactive and ATXN viability inactive.
`Cc1ccc(Cl)cc1N1CCN(Cc2nc3c(c(=O)[nH]c(=O)n3C)n2Cc2ccccc2F)CC1` gave TGFb SMAD3 inh inconclusive, ATXN2 expr inh inactive, HepG2 tox inactive, A549 tox inactive, ATXN viability inactive and Nrf2 inh 18µM.
`N#CC1=C(N)N2C(=C(C#N)C13CCN(Cc1ccccc1)CC3)Nc1ccccc12` gave TGFb SMAD3 inh inactive, ATXN2 expr inh inactive, HepG2 tox inactive, A549 tox inactive and ATXN viability inconclusive.
Screening COc1ccc(/C=C2\CCCC3C2=NN(C(=O)CSc2ncn[nH]2)C3c2ccc(OC)cc2)cc1 (stereo unspecified) returned TGFb SMAD3 inh inconclusive, ATXN2 expr inh inactive, HepG2 tox inactive, A549 tox inactive, ATXN viability inactive and Nrf2 inh inconclusive.
`Cc1cc(NCc2ccccn2)n2ncc(-c3ccc(Cl)cc3)c2n1` gave TGFb SMAD3 inh 11µM, ATXN2 expr inh inactive, HepG2 tox inactive, A549 tox inactive, ATXN viability inconclusive and Nrf2 inh inconclusive.
For CCC1(CC)C(=O)C(C)(C)C(=O)OC1c1cccs1 (stereo unspecified) the results were TGFb SMAD3 inh inconclusive, ATXN2 expr inh inactive, HepG2 tox inactive, A549 tox inactive, ATXN viability inactive and Nrf2 inh inactive.
For CN(C)CCCNc1cc(O)c2ncccc2c1 the results were TGFb SMAD3 inh inconclusive, ATXN2 expr inh 20µM, HepG2 tox 7.1µM, A549 tox 10µM, ATXN viability inconclusive and Nrf2 inh 5.2µM.
`COc1cc(OC)cc(-c2cc3ccccc3c(=O)o2)c1` gave TGFb SMAD3 inh inactive, ATXN2 expr inh inactive, HepG2 tox inactive, A549 tox inactive, ATXN viability inactive and Nrf2 inh inactive.
Screening NS(=O)(=O)c1ccc(N=Nc2c[nH]c(=O)c(O)c2)cc1 returned TGFb SMAD3 inh inactive, ATXN2 expr inh inactive, HepG2 tox inactive, A549 tox 23.1µM, ATXN viability 17.8µM and Nrf2 inh inactive.
Screening O=C1C=C(Nc2cccnc2)c2ccccc2C1=O returned TGFb SMAD3 inh 3.5µM, ATXN2 expr inh inconclusive, HepG2 tox 4.5µM, A549 tox inconclusive and Nrf2 inh inconclusive.
For O=C(O)c1cc(=S)nc[nH]1 the results were TGFb SMAD3 inh inactive, ATXN2 expr inh inactive, HepG2 tox inactive, A549 tox inactive, ATXN viability inactive and Nrf2 inh inactive.
Screening CCOC(=O)Cn1nc(C)c(NC(=O)COc2ccc(Cl)cc2C)c1C returned TGFb SMAD3 inh inconclusive, ATXN2 expr inh inactive, HepG2 tox inactive, A549 tox inactive, ATXN viability inactive and Nrf2 inh 23µM.
CN(C)CCCNc1nc2cc(-c3ccc(F)cc3)sc2c(=O)n1C was read as TGFb SMAD3 inh inconclusive, ATXN2 expr inh 20µM, HepG2 tox inactive and ATXN viability inconclusive.
`C[C@@H]1CC=C[C@H]2[C@H]1C(=O)N(Cc1ccccc1)[C@H]2c1ccc2ccccc2c1` gave TGFb SMAD3 inh inconclusive, ATXN2 expr inh inactive, HepG2 tox inactive, A549 tox inconclusive, ATXN viability inactive and Nrf2 inh 21µM.
`O=S(=O)(Nc1nc(-c2sccc2Cl)cs1)c1cc(Cl)ccc1Cl` gave TGFb SMAD3 inh 11.2µM, ATXN2 expr inh inactive, HepG2 tox inactive, A549 tox inconclusive, ATXN viability inconclusive and Nrf2 inh inconclusive.
`CC1=CC(C)(C)Nc2ccc(OC(=O)c3ccco3)cc21` gave TGFb SMAD3 inh inactive, ATXN2 expr inh 31.6µM, HepG2 tox inactive, A549 tox inactive, ATXN viability inconclusive and Nrf2 inh inconclusive.
Screening Nc1c(C(=O)Nc2ccc(Br)cc2)sc2nc(-c3ccco3)ccc12 returned TGFb SMAD3 inh inconclusive, ATXN2 expr inh inactive, HepG2 tox inactive, A549 tox inconclusive and Nrf2 inh 13µM.
For CCOc1cc(/C=C/C(=O)Nc2ccc(C(=O)NCCN(CC)CC)cc2)ccc1OCC(C)C the results were TGFb SMAD3 inh inconclusive, HepG2 tox 13µM, A549 tox inconclusive and Nrf2 inh inconclusive.
`Cc1onc(-c2ccccc2Cl)c1-c1nc(-c2ccccn2)no1` gave TGFb SMAD3 inh inactive, ATXN2 expr inh inactive, HepG2 tox inactive, A549 tox inactive, ATXN viability inactive and Nrf2 inh inactive.
CCc1ccc(CNC(=O)c2ccc(Cn3c(=O)c4cccn4c4cccnc43)cc2)cc1 was read as TGFb SMAD3 inh inactive, ATXN2 expr inh inactive, HepG2 tox inactive, A549 tox inactive, ATXN viability inactive and Nrf2 inh inactive.
Screening Cc1ccc(NC(=O)c2nc[nH]c2C(=O)N2CCN(C(=O)OC(C)(C)C)CC2)cc1 returned TGFb SMAD3 inh inactive, ATXN2 expr inh inactive, HepG2 tox inactive, A549 tox inactive, ATXN viability inactive and Nrf2 inh inactive.
CCOc1ccc(C(=O)Nc2ccc(Cc3ccncc3)cc2)cc1Br was read as TGFb SMAD3 inh inactive, ATXN2 expr inh inconclusive, HepG2 tox inactive, A549 tox inconclusive, ATXN viability inactive and Nrf2 inh 15µM.
`C=CCCN(C(C)C(=O)OC)S(=O)(=O)c1ccccc1Br` (stereo unspecified) gave TGFb SMAD3 inh inactive, HepG2 tox inactive, A549 tox inactive and Nrf2 inh inactive.
For COc1cc(NC(=O)COC(=O)c2[nH]c(C)c(C(C)=O)c2C)cc(OC)c1 the results were TGFb SMAD3 inh inconclusive, ATXN2 expr inh inconclusive, HepG2 tox inactive, A549 tox inactive, ATXN viability inactive and Nrf2 inh 13µM.
For Cc1ccc(C(=O)Nc2ccc3oc(-c4ccc(C(C)(C)C)cc4)nc3c2)cc1 the results were TGFb SMAD3 inh inactive, ATXN2 expr inh inactive, HepG2 tox inactive, A549 tox inactive, ATXN viability inactive and Nrf2 inh inactive.
For Cc1cccc(NC(=O)c2nc[nH]c2C(=O)NCCCCCNC(=O)OC(C)(C)C)c1 the results were TGFb SMAD3 inh inconclusive, ATXN2 expr inh inconclusive, HepG2 tox inactive, A549 tox inconclusive and Nrf2 inh 21µM.
Cn1nc(-c2ccc(OCC(=O)Nc3cccnc3)cc2)c2ccccc2c1=O was read as TGFb SMAD3 inh inactive, ATXN2 expr inh inactive, HepG2 tox inactive, A549 tox inactive, ATXN viability inactive and Nrf2 inh inconclusive.
O=C(Nc1ccc(F)cc1F)c1csc(-c2ccccc2)n1 was read as TGFb SMAD3 inh inactive, ATXN2 expr inh inactive, HepG2 tox inactive, A549 tox inactive, ATXN viability inactive and Nrf2 inh inconclusive.
For Cc1ccc(-c2nc3cccnc3s2)cc1NS(=O)(=O)c1ccc2c(c1)CCCC2 the results were TGFb SMAD3 inh inactive, ATXN2 expr inh inactive, HepG2 tox inactive, A549 tox inactive, ATXN viability inactive and Nrf2 inh inactive.
